What all share (assay): NCI-60 one-dose screen, 48 h (100 = growth as untreated, 0 = no growth, -100 = all killed)
Assay [1] has as its system K-562 leukemia. Particulars: 10 µM unless noted.
Assay [2] deals with MALME-3M melanoma. Conditions: 10 µM unless noted.
Assay [3] concerns MDA-MB-231 breast. Particulars: 10 µM unless noted.
Assay [4] relates to RXF 393 renal. Conditions: 10 µM unless noted.
Assay [5] concerns SF-268 CNS. Particulars: 10 µM unless noted.
Assay [6] concerns SF-295 CNS. Particulars: 10 µM unless noted.
Assay [7] relates to SF-539 CNS. Particulars: 10 µM unless noted.
Assay [8] relates to UACC-257 melanoma. Conditions: 10 µM unless noted.
Assay [9] deals with M14 melanoma. Conditions: 10 µM unless noted.
The subject of assay [10] is HCT-15 colon. Particulars: 10 µM unless noted.
Assay [11] deals with HT29 colon. Particulars: 10 µM unless noted.
Assay [12] relates to SNB-75 CNS. Particulars: 10 µM unless noted.
In assay [13] the test system is SNB-19 CNS. Conditions: 10 µM unless noted.
The test system of assay [14] is U251 CNS. Particulars: 10 µM unless noted.
In assay [15] the test system is PC-3 prostate. Conditions: 10 µM unless noted.
In assay [16] the test system is SK-MEL-5 melanoma. Particulars: 10 µM unless noted.
In assay [17] the test system is UACC-62 melanoma. Particulars: 10 µM unless noted.
The test system of assay [18] is LOX IMVI melanoma. Particulars: 10 µM unless noted.
For assay [19], the system named is SK-MEL-28 melanoma. Particulars: 10 µM.
The test system of assay [20] is SK-MEL-2 melanoma. Particulars: 10 µM unless noted.

Compounds without any hit were thinned out: in the full panel of roughly 83,000, 20% have a hit.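 Single-dose data. Exposure time 48 hours. Values below 10 considered active.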 A number with no mark means an inactive call. Active and inactive are the calls of the source.

With `Nc1no[n+]([O-])c1-c1nnc2c(n1)-c1ccccc1C2=O`, the growth was -14.9% (active) in assay [1]; 64% in [2]; 67.8% in assay [3]; 91.2% in [4]; 76.5% in [5]; 86.7% in assay [6]. The growth was 81.8% in assay [7]; -11.9% (active) in assay [8]; 18.9% in assay [9]; -71.4% (active) in assay [10]; 57.1% in [11]; 95% in [12]. Besides, the growth in assay [13] was 84.5%; in assay [14], 88%; in assay [15] it was 33.6%; in assay [16], 19.7%; in assay [17], 64.3%; in assay [18] it was 27.5%. The growth is 81.4% in assay [19] and 86.9% in [20].

With `COc1ccc(OC)c(/C=C/C(=O)c2c(C)nc3ccccc3c2/C=C/c2ccccc2)c1`, the growth in [1] is 17%; in assay [2], 103%; in assay [3], 51.9%; in assay [4] it was 69.6%; in [5], 73.7%; in assay [6] it was 76%. Besides, the growth in [7] was 99.6%; in assay [8] it was 72%; in assay [9], 81.5%; in assay [10], 37.6%; in assay [11] it was 37.2%; in [12] it was 59.2%. Further, the growth was 80.9% in assay [13]; 54.1% in assay [14]; 59.4% in [15]; 82.9% in assay [16]; 50.1% in assay [17]; 42.8% in [18]. In addition, the growth in [19] was 95.1%; in assay [20], 72.2%.

On to `Oc1c(CN2CCN(c3ccccc3F)CC2)cc(Br)c2cccnc12`, for which the growth in assay [1] is 1.01% (active); in assay [2], -58.2% (active); in assay [3], -33.5% (active); in assay [4], -57.5% (active); in assay [5], 0.474% (active); in assay [6] it was -72.5% (active). The growth in assay [7] was -90.5% (active); in assay [8] it was 11.3%; in assay [9], -3.56% (active); in [10] it was -4.53% (active); in [11] it was -63.1% (active); in assay [12], -92.2% (active). The growth in assay [13] is -16.6% (active); in [14], -83.5% (active); in assay [15], 5.26% (active); in [16], -10.3% (active); in [17], -42.5% (active); in assay [18] it was -8.44% (active). Also, the values for the growth in [19] and in assay [20] were -78% (active) and -54.3% (active), respectively.

For the compound `COc1cccc2c(=O)c3c(sc12)c(NCCCNCCO)nc1ccccc13`, the growth in assay [1] is -46.9% (active); in [2], 81.2%; in [3], 23.9%; in assay [4], 44.5%; in assay [5], 48.2%; in assay [6], 73%. Besides, the growth was 64.9% in [7]; 84.5% in assay [8]; 41.9% in [9]; 25.6% in assay [10]; -43.8% (active) in assay [11]; 17.2% in assay [12]. For the same compound, the growth in [13] was 63.6%; in assay [14] it was 14.4%; in assay [15], 45%; in assay [16], 72.6%; in assay [17], 77.4%; in assay [18] it was 37.2%. Moreover, the growth in assay [19] is 81.9%; in [20], 94.1%.

As to `COc1cc(NC(=O)CCSc2nc3ccccc3c(=O)n2Cc2ccccc2)cc(OC)c1OC`, the growth in assay [1] is 81.2%; in assay [2], 82%; in assay [3] it was 64.9%; in [4], 92.3%; in assay [5] it was 81.9%; in [6], 75.3%. Moreover, the growth in assay [7] is 72.9%; in assay [8], 89.5%; in [9], 94.7%; in assay [10] it was 92.5%; in assay [11], 97.1%; in assay [12] it was 55.7%. Moreover, the growth is 84.9% in assay [13]; 91.6% in assay [14]; 66.9% in [15]; 87.4% in assay [16]; 64.8% in [17]; 82% in assay [18]. Moreover, the growth in assay [19] was 102%; in [20] it was 84.4%.

For the compound `CC1=C(CC(=O)c2cccc([N+](=O)[O-])c2)C(=O)c2ccccc2C1=O`, the growth in assay [1] is -4.57% (active); in assay [2] it was -87.5% (active); in assay [3], -17.7% (active); in assay [4], -26% (active); in assay [5] it was -33.4% (active); in [6] it was -58.2% (active). Besides, the growth is -22.1% (active) in [7]; -13.7% (active) in assay [8]; -41.9% (active) in assay [9]; 19.5% in assay [10]; 106% in [11]; -84.6% (active) in [12]. For the same compound, the growth in assay [13] was 13%; in [14], -81% (active); in assay [15] it was 42.8%; in assay [16], 4.78% (active); in assay [17] it was -50.8% (active); in assay [18], -51.9% (active). Moreover, the results for the growth in assay [19] and in assay [20] were -89.9% (active) and -36.2% (active), respectively.

As for `CNCCNc1nc2ccccc2c2c(=O)c3cc(OC)ccc3sc12`, the growth in assay [1] was -34% (active); in [2], 67.1%; in [3], 1.79% (active); in assay [4], 42.4%; in assay [5] it was 38.7%; in assay [6], 87.3%. Moreover, the growth in assay [7] was 60%; in assay [8], 73.1%; in [9], -62.5% (active); in [10] it was -31.8% (active); in [11], -33.3% (active); in [12] it was 43.1%. For the same compound, the growth in assay [13] was 57.6%; in [14] it was -19.6% (active); in assay [15], 14%; in assay [16], 76.4%; in assay [17], 7.43% (active); in [18] it was -87.8% (active). Besides, the growth in assay [19] is 74.6%; in assay [20] it was 75.2%.

Consider `COc1cc(C(C)n2cc(-c3ccccc3)nn2)ccc1OC1CCCC1` (stereo not given), for which the growth in assay [1] was 34%; in [2] it was 63.7%; in assay [3], 76%; in assay [4], 83.1%; in assay [5], 72%; in [6], 47.1%. The growth in assay [7] was 69.3%; in [8], 55.4%; in assay [9] it was 82.8%; in [10] it was 62.2%; in assay [11], 82.4%; in [12] it was 75.5%. Moreover, the growth in assay [13] is 79.2%; in [14], 79%; in assay [15] it was 65.2%; in assay [16] it was 25.9%; in assay [17] it was 63.6%; in assay [18] it was 60.6%. For the same compound, the growth in [19] was 98.8%; in [20] it was 72.9%.

The values are drawn from PubChem BioAssay (NCI).
